Experimental data from PubChem BioAssay (NCATS).
Results filed as inconclusive are left out. A call without a number means that no potency is given here. The source made the active and inactive calls. Unless noted, the call rests on the fitted dose curve; in most records, active means well fitted curve in the direction sought with a large enough effect; inconclusive means small, poorly fitted or top-dose-only effect, or another doubt; inactive means no such curve, though single readings can be large; an effect the other way counts as inactive or inconclusive.

How the values were obtained:
[1] = Cell Viability - Hek293 (AID 427;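 active means compounds whose dose-response curve shows a full or clear partial loss of cell viability, called from curve shape rather than a numeric limit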;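 further: potency means the concentration at half of the fitted maximal effect; cells exposed to compound for 40 hours at 37 °C before reading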); conditions: qHTS
In short: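 qHTS, human embryonic kidney (adenovirus-transformed) cells; 40 hr cpd, 37 °C; CellTiter-Glo ATP luminescence. Norm: DMSO = 0, 100 uM tamoxifen = 100% inhibition. Hill-fit AC50.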

[2] = Cell Viability - SK-N-SH (AID 435; calls by dose curve;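 further: potency means the concentration at half of the fitted maximal effect; compound exposure lasted 40 h at 37 °C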); conditions: SK-N-SH neuroblastoma cell viability qHTS
In short: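 SK-N-SH neuroblastoma cells (1500/well) treated 40 h at 37 °C in complete medium; viability read as cellular ATP by CellTiter-Glo luminescence. Normalized to DMSO and 100 uM tamoxifen; AC50 from Hill fits of qHTS concentration-response.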

[3] = Cell Viability - N2a (AID 540); conditions: N2a mouse neuroblastoma cell viability; activity change, negative = cytotoxicity: at 92.2 µM (top of the series); further: nearly all actives have a fitted effect of over 45% in size
In short: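 First, 1500 N2a cells per well incubate 5 hr at 37 °C; next, compounds are added and incubated 40 hr at 37 °C; finally CellTiter-Glo is added and luminescence read after 20 min, with AC50 derived by Hill modeling.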

[4] = Cell Viability - SH-SY5Y (AID 544); conditions: SH-SY5Y neuroblastoma cell viability; viability change, negative = cytotoxic: at 92.2 µM (top of the series); further: nearly all actives have a fitted effect of over 55% in size
In short: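 Cytotoxicity is scored as a concentration-dependent fall in intracellular ATP in human SH-SY5Y cells treated 40 hr in complete culture medium. Potency is expressed as AC50 from a Hill equation fit.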

[5] = Cell Viability - Renal Proximal Tubule (AID 545); conditions: renal proximal tubule cells viability, primary cells of rat origin; activity change, negative = cytotoxicity: at 91.7 µM (top of the series); further: nearly all actives have a fitted effect of over 40% in size
In short: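 Rat renal proximal tubule primary cells, 1000/well, exposed to compounds for 40 hr at 37 °C in complete medium; cellular ATP read by CellTiter-Glo luminescence. AC50 from concentration-response fitted with standard Hill equation.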

[6] = Cell Viability - LYMP2-001 (AID 921); conditions: LYMP2-001 lymphoblastoid cell viability; series mostly up to 92.2 µM; further: nearly all actives have a fitted effect of over 70% in size; further: potency means the concentration at half of the fitted maximal effect
In short: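 Human lymphoblastoid LYMP2-001 cells, 2500 per well, in complete medium, treated 24 h at 37 C. Viability from cellular ATP by CellTiter-Glo luminescence; AC50 from Hill-equation fits of qHTS concentration-response.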

[7] = MultiTox-Fluor Cytotoxicity Assay - LYMP1-002 - Dead Cells (AID 960); conditions: LYMP1-002 lymphoblastoid cells, dead-cell protease fluorescence; series mostly up to 46.1 µM;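 further: cells exposed to compound for 16 h at 37 °C; nearly all actives have a fitted effect of over 60% in size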
In short: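 Acute cytotoxicity in a human lymphoblastoid line is scored as rising dead-cell protease signal after 16 hr exposure at 37 C, measured fluorometrically (485/520).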

[8] = Cell Viability - LYMP2-005 (AID 967); conditions: LYMP2-005 lymphoblastoid cell viability; series mostly up to 92.2 µM
In short: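 Human lymphoblastoid LYMP2-005 cells, 2,500 per well in complete medium, rested 5 h at 37C then compound-treated 24 h at 37C. Intracellular ATP read by CellTiter-Glo luminescence after 30 min at room temperature; AC50 from Hill-equation fits of concentration-response data.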

[9] = Cell Viability - LYMP2-009 (AID 968); conditions: LYMP2-009 lymphoblastoid cell viability; series mostly up to 92.2 µM; further: nearly all actives have a fitted effect of over 55% in size
[10] = Cell Viability - LYMP2-015 (AID 971); conditions: LYMP2-015 lymphoblastoid cell viability; series mostly up to 92.2 µM; further: nearly all actives have a fitted effect of over 55% in size
In short: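 Acute toxicity was scored as a concentration-dependent drop in intracellular ATP in lymphoblastoid cells after 24 hr compound exposure in complete medium. Detection used CellTiter-Glo luciferase luminescence.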

[11] = Cell Viability - LYMP2-017 (AID 972); conditions: LYMP2-017 lymphoblastoid cell viability; series mostly up to 92.2 µM;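 further: cells exposed to compound for 24 hours at 37 °C; nearly all actives have a fitted effect of over 55% in size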
In short: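 Steps: plate 2500 lymphoblastoid cells per well; incubate 5 hr at 37 C; add compound across a concentration series and incubate 24 hr at 37 C; add CellTiter-Glo and read luminescence after 30 min at room temperature; fit Hill curves for AC50.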

[12] = qHTS assay for small molecule agonists of retinoid X receptor alpha signaling (AID 588544; calls by dose curve); conditions: HEK293T RXRa-UAS-bla, beta-lactamase reporter, 18 h; 530 nm emission
[13] = biological target: Retinoic acid receptor RXR-alpha (Homo sapiens) (UniProt P19793); test: as above; conditions: HEK293T RXRa-UAS-bla, beta-lactamase reporter, 18 h; series mostly up to 76.7 µM
[14] = biological target: Thyroid hormone receptor beta (Homo sapiens) (UniProt P10828); test: qHTS assay for small molecule agonists of thyroid hormone receptor beta signaling (AID 588545; calls by dose curve); conditions: TR-UAS-bla GripTite HEK 293, beta-lactamase ratio, agonist mode, 18 h; series mostly up to 76.7 µM
In short: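 Agonist activity was read as beta-lactamase CCF4 fluorescence (405 ex, 460/530 em), scaled between DMSO (0%) and 10 nM T3 (100%), then Hill-fitted for EC50 and efficacy. HEK 293 TR-UAS-bla cells in 2% charcoal/dextran FBS medium were exposed 18 h at 37 C.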

[15] = qHTS assay for small molecule disruptors of the mitochondrial membrane potential - 1 hr assay (AID 651754; calls by dose curve; further: nearly all actives have a fitted effect of over 35% in size); conditions: series mostly up to 92.2 µM
In short: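 Steps: seed HepG2 cells and let attach overnight; pin-transfer compound or vehicle; incubate 1 hr at 37C; add Mito-MPS dye for 30 min; read two-channel fluorescence for monomer and aggregate forms.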

[16] = qHTS assay for small molecule disruptors of the mitochondrial membrane potential - 5 hr assay (AID 651755; calls by dose curve; further: nearly all actives have a fitted effect of over 40% in size); conditions: JC-1-type ratio dye; series mostly up to 92.2 µM
In short: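 HepG2 cells, attached overnight at 37C, were exposed to compound or DMSO for 5 hr at 37C, 5% CO2. Mito-MPS dye was then added for 30 min, and fluorescence read at 490/535 nm (monomers) and 540/590 nm (aggregates).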

[17] = qHTS assay for small molecule agonists of the antioxidant response element (ARE) signaling pathway measured by Nrf2-dependant transcriptional activity (AID 720636; active means well fitted curve in the direction sought with a large enough effect in the repeat runs; an effect the other way counts as inactive or inconclusive;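 further: HepG2 cells with an ARE-driven luciferase reporter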); conditions: ARE-luc HepG2, Nrf2 luciferase reporter, 16 h; series mostly up to 92.4 µM
In short: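 Attachment 6 hr at 37 C, then compound versus DMSO vehicle for 16 hr in ARE-luc HepG2 cells (1% dialyzed FBS); luminescence recorded 30 min after ONE-Glo addition at room temperature.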

[18] = biological target: Nuclear receptor subfamily 1 group I member 2 (Rattus norvegicus) (UniProt Q9R1A7); test: qHTS assay for small molecule activators of the rat pregnane X receptor (rPXR) signaling pathway (AID 651751; call rule not given here); conditions: rPXR reporter cells, luciferase (One-Glo), 24 h
[19] = Cell Viability - LYMP2-019 (AID 973); conditions: LYMP2-019 lymphoblastoid cell line viability; series mostly up to 92.2 µM; further: nearly all actives have a fitted effect of over 55% in size
In short: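 Cells plated at 2500/well and allowed 5 hr at 37 C before compound addition. After 24 hr incubation, CellTiter-Glo reagent was added, plates sat 30 min at room temperature, and luminescence was recorded.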

[20] = Cell Viability - LYMP2-010 (AID 981); conditions: LYMP2-010 lymphoblastoid cell viability, qHTS; series mostly up to 92.2 µM
In short: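 Acute toxicity is scored as a concentration-dependent loss of cellular ATP in human lymphoblastoid cells after 24 hr compound exposure in complete medium. Tetraoctylammonium bromide is the positive control.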

Sequence of Retinoic acid receptor RXR-alpha (Homo sapiens) (P19793 whole entry, looked up): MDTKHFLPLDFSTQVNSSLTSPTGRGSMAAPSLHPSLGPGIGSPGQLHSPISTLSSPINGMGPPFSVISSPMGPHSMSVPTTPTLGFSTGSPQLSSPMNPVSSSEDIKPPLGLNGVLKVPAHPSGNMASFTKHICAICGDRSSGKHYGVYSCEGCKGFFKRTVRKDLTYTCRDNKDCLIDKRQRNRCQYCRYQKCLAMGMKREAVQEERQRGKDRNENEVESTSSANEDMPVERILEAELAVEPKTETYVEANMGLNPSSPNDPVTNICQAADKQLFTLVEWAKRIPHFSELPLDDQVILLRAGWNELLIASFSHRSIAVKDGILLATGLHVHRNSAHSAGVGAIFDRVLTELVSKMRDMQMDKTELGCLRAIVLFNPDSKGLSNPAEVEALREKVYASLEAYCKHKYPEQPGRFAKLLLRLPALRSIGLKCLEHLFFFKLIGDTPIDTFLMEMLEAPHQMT
Sequence of Thyroid hormone receptor beta (Homo sapiens) (P10828 whole entry, looked up): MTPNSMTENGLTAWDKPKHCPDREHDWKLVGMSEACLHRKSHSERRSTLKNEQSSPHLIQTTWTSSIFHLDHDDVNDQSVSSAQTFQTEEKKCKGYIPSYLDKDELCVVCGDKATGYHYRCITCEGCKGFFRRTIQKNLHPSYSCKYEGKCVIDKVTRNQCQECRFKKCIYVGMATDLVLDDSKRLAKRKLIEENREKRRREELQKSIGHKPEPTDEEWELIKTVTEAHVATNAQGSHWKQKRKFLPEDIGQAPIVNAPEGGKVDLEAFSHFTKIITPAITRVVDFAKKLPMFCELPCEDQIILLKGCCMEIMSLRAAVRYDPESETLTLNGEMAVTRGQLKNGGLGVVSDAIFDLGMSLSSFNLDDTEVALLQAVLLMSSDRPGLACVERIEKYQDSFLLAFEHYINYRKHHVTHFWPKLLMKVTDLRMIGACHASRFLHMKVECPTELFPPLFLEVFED
Sequence of Nuclear receptor subfamily 1 group I member 2 (Rattus norvegicus) (Q9R1A7 whole entry, looked up): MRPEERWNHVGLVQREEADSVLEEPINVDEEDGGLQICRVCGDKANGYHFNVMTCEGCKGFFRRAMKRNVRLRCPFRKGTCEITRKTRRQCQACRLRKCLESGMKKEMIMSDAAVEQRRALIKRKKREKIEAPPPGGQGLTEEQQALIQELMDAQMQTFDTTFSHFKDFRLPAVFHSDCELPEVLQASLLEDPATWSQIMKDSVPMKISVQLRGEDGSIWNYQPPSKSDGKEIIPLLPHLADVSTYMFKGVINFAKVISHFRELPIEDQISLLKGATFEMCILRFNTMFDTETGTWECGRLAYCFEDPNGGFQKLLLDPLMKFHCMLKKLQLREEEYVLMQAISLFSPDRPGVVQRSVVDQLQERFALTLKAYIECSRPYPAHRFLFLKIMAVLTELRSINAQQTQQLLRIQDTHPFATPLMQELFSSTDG

Row | SMILES | Potency [1] | Potency [2] | activity change, negative = cytotoxicity [3] | Potency [4] | Potency [5] | Potency [6] | Potency [7] | Potency [8] | Potency [9] | Potency [10] | Potency [11] | max response [12] [%] | Potency [13] | Potency [14] | Potency [15] | Potency [16] | Potency [17] | max response [18] | Potency [19] | Potency [20]
1 | O=[N+]([O-])c1ccc(F)cc1F | > 92 µM (inactive) | > 92 µM (inactive) | -8.79% (inactive) | inactive | inactive | 50.1 µM (active) | inactive | inactive | inactive | inactive | inactive | 0.464 | inactive | inactive | inactive | inactive | inactive | 0.993% (inactive) |  | 
2 | Clc1nc2ccccc2nc1Cl | > 92 µM (inactive) | > 92 µM (inactive) | -7.43% (inactive) |  | inactive |  | inactive | inactive |  |  |  |  |  | inactive | inactive | inactive |  |  |  | 
3 | O=C1OC(=O)c2ccccc21 | > 92 µM (inactive) | > 92 µM (inactive) | -28.6% (inactive) |  | inactive | inactive | inactive | inactive |  | inactive |  | -8.02 | inactive |  | inactive | inactive | inactive |  | inactive | inactive
4 | C=CC(=O)CC | > 92 µM (inactive) | > 92 µM (inactive) | 4.36% (inactive) | inactive | inactive | inactive | inactive | inactive | inactive | inactive | inactive | -11.5 | inactive | inactive | inactive | inactive | inactive | 9.91% (inactive) | inactive | inactive
5 | CCCCC(CC)COCCCN (stereo unspecified) | > 92 µM (inactive) | > 92 µM (inactive) |  | inactive | inactive | inactive | inactive | inactive | inactive | inactive | inactive | 1.27 | inactive | inactive |  |  | inactive | 1.77% (inactive) | inactive | inactive
6 | Cc1ccccc1OCC1CO1 (stereo unspecified) | > 92 µM (inactive) | > 92 µM (inactive) | -6.29% (inactive) | inactive | inactive | inactive | inactive | inactive | inactive | inactive | inactive | 14.4 | inactive |  | inactive | inactive | inactive | 0.751% (inactive) | inactive | inactive
7 | NC(=O)Nc1nc2ccccc2[nH]1 | > 92 µM (inactive) | > 92 µM (inactive) | -4.08% (inactive) | inactive | inactive | inactive |  | inactive | inactive | inactive | inactive | -1.01 | inactive |  | inactive | inactive | inactive | -2.46% (inactive) | inactive | inactive
